Results on 9 compounds are retold here after PubChem BioAssay (Tox21).

“And” between values parts separate entries of the source, which are not always exact repeats. Identical values can stand only once. Records with an inconclusive call do not appear. Where a structure was tested more than once in an assay, its records may differ in their call. The source made the active and inactive calls. Unless noted, the call rests on the fitted dose curve; in most records, active means well fitted curve in the direction sought with a large enough effect in the repeat runs; inconclusive means weak or mixed curves; inactive means no such curve, though single readings can be large; an effect the other way counts as inactive or inconclusive.

Experiment [1] is described as follows: qHTS assay to identify small molecule antagonists of the estrogen related receptor (ERR) signaling pathway from Tox21 library - cell viability counter screen (AID 1224834). Further: nearly all actives have a fitted effect of over 30% in size. Further: potency means the concentration at half of the fitted maximal effect. The gist of the method: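 Multiplexed viability counter screen in ERR cells: 17.5 h compound exposure at 37 C, CellTiter-Fluor added, 30 min at 37 C/5% CO2, fluorescence read.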
In general terms: Quantitative high-throughput screening tests each substance at several concentrations.

The target in experiment [2] is Luciferin 4-monooxygenase (Photinus pyralis) (UniProt P08659). In words: qHTS assay to identify small molecule inhibitors of firefly luciferase (AID 1224835). Further: nearly all actives have a fitted effect of over 25% in size. Further: potency means the concentration at half of the fitted maximal effect. The gist of the method: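 Quantitative HTS format; KM concentrations of both substrates. Purified P. pyralis FLuc activity quantified from luminescence images.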
A short description of experiment [3]: qHTS assay to identify small molecule antagonists of the constitutive androstane receptor (CAR) signaling pathway - cell viability counter screen (AID 1224837). Further: nearly all actives have a fitted effect of over 45% in size. Further: potency means the concentration at half of the fitted maximal effect. A digest of the protocol: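 Read-out: CellTiter-Fluor fluorescence after 23 hr at 37 C/5% CO2. Cells: HepG2 double-stable for hCAR and CYP2B6-2.2kb. Compounds tested at 15 concentrations in the presence of CITCO, final concentration 50 nM.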

For experiment [4], the target named is Nuclear receptor subfamily 1 group I member 3 (Homo sapiens) (UniProt Q14994). Put plainly: qHTS assay to identify small molecule antagonists of the constitutive androstane receptor (CAR) signaling pathway (AID 1224838).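 Further: HepG2 cells stably expressing hCAR with CYP2B6 luciferase reporter stimulated by CITCO; nearly all actives have a fitted effect of over 40% in size.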 Further: potency means the concentration at half of the fitted maximal effect. A digest of the protocol: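 Read-out: ONE-Glo luciferase luminescence after 30 min at room temperature. HepG2-CYP2B6-hCAR double-stable cells, compounds in 15-point titration plus 50 nM CITCO final, 24 h at 37 C/5% CO2.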

The nature of experiment [5]: qHTS assay to identify small molecule antagonists of the estrogen related receptor signaling pathway with the pleiotropic PPARgamma coactivator (PGC) from Tox21 10K library - cell viability counter screen (AID 1224840; active means well fitted cell-killing curve with a large enough effect in the repeat runs, not every such curve was filed as active; further: nearly all actives have a fitted effect of over 40% in size). A digest of the protocol: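 Fluorescence read-out of CellTiter-Fluor viability reagent, added after cells had been exposed to compound in DMSO for 17.5 h at 37 C; 30 min development at 37 C/5% CO2. Cells: PGC/ERR line, 2,000/well.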

A short description of experiment [6]: qHTS assay to identify small molecule agonists of the hypoxia (HIF-1) signaling pathway - cell viability counter screen (AID 1224844; calls by dose curve; further: nearly all actives have a fitted effect of over 50% in size). A digest of the protocol: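 CellTiter-Glo luminescence read-out, 30 min RT, taken in the same wells as the beta-lactamase HRE reporter assay; HRE-bla ME-180 cells, 0.5% dialyzed FBS, 17 hr compound treatment at 37C, 5% CO2.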

The nature of experiment [7]: qHTS assay to identify small molecule agonists of H2AX - cell viability counter screen (AID 1224847; calls by dose curve; further: nearly all actives have a fitted effect of over 30% in size; further: potency means the concentration at half of the fitted maximal effect). The gist of the method:
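Cells plated first: CHO-K1, 1000 per well in 10% FBS medium, incubated overnight at 37C. Then 15-point compound titration added (final DMSO 0.76%) for 3 hr. Finally CellTiter-Glo added and luminescence read.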

Experiment [8] in a line: qHTS RealTime-Glo MT Cell Viability Assay in HepG2 cells - 24 hour (AID 1224867). Further: nearly all actives have a fitted effect of over 50% in size. The gist of the method: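 HepG2 cells were seeded at 600 cells/well together with NanoLuc luciferase and a cell-permeant prosubstrate, preincubated 5 h at 37 C/5% CO2, then pin-dosed with compounds in DMSO. Nonlytic luminescence from viable cells was read at each time point.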
Experiment [9] can be described thus: qHTS RealTime-Glo MT Cell Viability Assay in HEK293 cells - 32 hour (AID 1224868). Further: nearly all actives have a fitted effect of over 50% in size. Further: potency means the concentration at half of the fitted maximal effect. A digest of the protocol: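 HEK293 cells were seeded at 600 cells/well together with NanoLuc luciferase and cell-permeant prosubstrate, preincubated 5 h at 37 C/5% CO2, then given compound in DMSO by pintool. Luminescence from viable-cell prosubstrate reduction was read repeatedly over 40 h.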

The nature of experiment [10]: A CellTox Green Cytotoxicity Assay to monitor cytotoxicity in HEK293 cells - 0 hour (AID 1224869). Further: nearly all actives have a fitted effect of over 50% in size. The gist of the method:
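Read-out: fluorescence of a cell-impermeant cyanine dye staining DNA of dead cells, proportional to cytotoxicity. HEK293, 600 cells/well with reagent, compound (23 nL DMSO) added after 5 h; reads at 0, 8, 16, 24, 32, 40 h.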

For experiment [11], the target named is Nuclear receptor subfamily 1 group I member 3 (Homo sapiens) (UniProt Q14994). Put plainly: qHTS assay to identify small molecule agonists of the constitutive androstane receptor (CAR) signaling pathway (AID 1224839). Further: nearly all actives have a fitted effect of over 15% in size. Further: potency means the concentration at half of the fitted maximal effect.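 On activation: HepG2 cells stably carrying human CAR and a CYP2B6 luciferase reporter.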 The gist of the method: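 HepG2-CYP2B6-hCAR cells, 2500/well, 4 h pre-incubation; compounds 15 conc.; PK11195 0.75 uM final; 24 h, 37 C/5% CO2; ONE-Glo luciferase read.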

The nature of experiment [12]: qHTS assay to identify small molecule antagonists of the estrogen related receptor signaling pathway with the pleiotropic PPARgamma coactivator (PGC) from Tox21 10K library (AID 1224841; call rule not given here; further: potency means the concentration at half of the fitted maximal effect). The gist of the method:
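Luminescence read-out (One-Glo luciferase reagent, 30 min at room temperature) from PGC/ERR cells exposed to DMSO-dissolved test compounds for 18 h at 37 C; cells, 2,000 per well, had been preincubated 6 h before compound transfer.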

The nature of experiment [13]: qHTS assay to identify small molecule agonists of the estrogen related receptor signaling pathway with the pleiotropic PPARgamma coactivator (PGC) from Tox21 10K library (AID 1224842). Further: nearly all actives have a fitted effect of over 15% in size. The gist of the method:
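PGC/ERR reporter cells (NTP line) were seeded 2,000 per well, rested 6 h at 37 C/5% CO2, then pin-dosed with compounds in DMSO for 18 h at 37 C; luciferase read by One-Glo luminescence after 30 min at room temperature.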

In experiment [14] the target is Thyrotropin receptor (Homo sapiens) (UniProt P16473). In words: qHTS assay to identify small molecule agonists of the thyroid stimulating hormone receptor (TSHR) signaling pathway (AID 1224843; calls by dose curve; further: nearly all actives have a fitted effect of over 45% in size). A digest of the protocol: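 Compounds are titrated over 15 concentrations, in triplicate, onto TSHR-HEK293 cells seeded at 800/well. Plates sit 30 min at room temperature before cAMP-d2 and anti-cAMP cryptate are added; signal is read after a further hour.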

The nature of experiment [15]: qHTS assay to identify small molecule agonists of H2AX (AID 1224845; active means well fitted activation curve with a large enough effect in the signal ratio in the repeat runs, not every such curve was filed as active; the % refers to the signal ratio). The gist of the method: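 Wild-type CHO-K1 cells plated overnight, then exposed 3 hr at 37C to compounds at 15 concentrations (0.76% DMSO). Lysed, then HTRF anti-pH2AX(S139)-cryptate/anti-H2AX-d2 detection after 24 hr at room temperature; emissions 665 and 620 nm.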
The nature of experiment [16]: qHTS assay to identify small molecule antagonists of the estrogen related receptor (ERR) signaling pathway from Tox21 library (AID 1224848). Further: nearly all actives have a fitted effect of over 50% in size. Further: potency means the concentration at half of the fitted maximal effect. The gist of the method:
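First, 2,000 ERR cells per well were plated and held 6 h at 37 C/5% CO2. Next, compounds in DMSO were pinned in and left 18 h at 37 C. Finally, ONE-Glo was added and luminescence read after 30 min at room temperature.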

Experiment [17] in a line: qHTS assay to identify small molecule agonists of the estrogen related receptor (ERR) signaling pathway from Tox21 library (AID 1224849; calls by dose curve; further: nearly all actives have a fitted effect of over 15% in size). Particulars: ERR reporter cell line, ONE-Glo luciferase, 18 h. A digest of the protocol:
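Luminescence readout (ONE-Glo, 30 min RT) after 18 h compound exposure at 37 C of NTP-supplied ERR reporter cells; cells were plated 6 h before compound addition by pin tool.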

Experiment [18] in a line: qHTS assay to identify small molecule agonists of the constitutive androstane receptor (CAR) signaling pathway - cell viability counter screen (AID 1224836). Further: nearly all actives have a fitted effect of over 45% in size. A digest of the protocol:
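HepG2-CYP2B6-hCAR, 2500 cells/well, 4 h pre-incubation; cpd 15 conc + PK11195 0.75 uM final; 23 h, 37 C/5% CO2; CellTiter-Fluor, fluorescence.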

Experiment [19] can be described thus: qHTS assay to identify small molecule agonists of the hypoxia (HIF-1) signaling pathway (AID 1224846; active means well fitted activation curve with a large enough effect in the signal ratio in the repeat runs, not every such curve was filed as active; the % refers to the signal ratio). A digest of the protocol: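 Beta-lactamase FRET read-out (CCF4-AM substrate) from ME-180 cells carrying an HRE-driven bla reporter, after 17 hrs compound exposure at 37C/5% CO2. Cells were seeded at 2,000 per well in 0.5% dialyzed FBS medium and preincubated 5 hrs.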
On the % scale 0 is the no-effect control and ±100 the full control effect.

Nuclear receptor subfamily 1 group I member 3 (Homo sapiens), sequence (Q14994 whole entry, looked up): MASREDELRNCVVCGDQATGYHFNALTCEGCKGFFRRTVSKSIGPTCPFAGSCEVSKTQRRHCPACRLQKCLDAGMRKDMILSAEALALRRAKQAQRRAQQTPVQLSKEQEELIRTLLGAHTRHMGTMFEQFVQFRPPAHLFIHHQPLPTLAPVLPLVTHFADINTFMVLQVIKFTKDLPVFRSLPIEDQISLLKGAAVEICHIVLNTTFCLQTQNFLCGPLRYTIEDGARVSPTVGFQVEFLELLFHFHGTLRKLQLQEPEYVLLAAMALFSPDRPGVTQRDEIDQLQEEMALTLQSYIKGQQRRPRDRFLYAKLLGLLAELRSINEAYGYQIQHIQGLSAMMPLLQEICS
Thyrotropin receptor (Homo sapiens), sequence (P16473 whole entry, looked up): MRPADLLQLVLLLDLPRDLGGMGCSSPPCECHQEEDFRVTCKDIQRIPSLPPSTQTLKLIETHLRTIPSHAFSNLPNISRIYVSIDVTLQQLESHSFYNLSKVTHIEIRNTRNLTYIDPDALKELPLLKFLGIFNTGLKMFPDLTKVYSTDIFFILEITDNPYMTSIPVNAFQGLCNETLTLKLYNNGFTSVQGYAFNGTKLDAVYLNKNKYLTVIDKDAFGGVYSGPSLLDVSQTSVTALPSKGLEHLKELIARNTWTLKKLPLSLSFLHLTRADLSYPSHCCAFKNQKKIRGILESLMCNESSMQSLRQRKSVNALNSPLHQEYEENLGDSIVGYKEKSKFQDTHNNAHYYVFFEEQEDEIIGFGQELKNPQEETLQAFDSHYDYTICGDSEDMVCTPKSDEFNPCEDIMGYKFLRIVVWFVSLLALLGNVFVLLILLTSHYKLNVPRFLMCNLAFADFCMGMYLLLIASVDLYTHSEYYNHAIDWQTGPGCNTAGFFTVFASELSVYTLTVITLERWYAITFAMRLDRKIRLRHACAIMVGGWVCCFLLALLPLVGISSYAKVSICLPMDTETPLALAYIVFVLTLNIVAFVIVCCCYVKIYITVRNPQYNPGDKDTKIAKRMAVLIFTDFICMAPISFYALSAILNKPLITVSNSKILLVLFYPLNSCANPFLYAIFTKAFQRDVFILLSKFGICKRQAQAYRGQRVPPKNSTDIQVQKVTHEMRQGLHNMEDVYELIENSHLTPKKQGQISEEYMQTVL
Luciferin 4-monooxygenase (Photinus pyralis), sequence (P08659 whole entry, looked up): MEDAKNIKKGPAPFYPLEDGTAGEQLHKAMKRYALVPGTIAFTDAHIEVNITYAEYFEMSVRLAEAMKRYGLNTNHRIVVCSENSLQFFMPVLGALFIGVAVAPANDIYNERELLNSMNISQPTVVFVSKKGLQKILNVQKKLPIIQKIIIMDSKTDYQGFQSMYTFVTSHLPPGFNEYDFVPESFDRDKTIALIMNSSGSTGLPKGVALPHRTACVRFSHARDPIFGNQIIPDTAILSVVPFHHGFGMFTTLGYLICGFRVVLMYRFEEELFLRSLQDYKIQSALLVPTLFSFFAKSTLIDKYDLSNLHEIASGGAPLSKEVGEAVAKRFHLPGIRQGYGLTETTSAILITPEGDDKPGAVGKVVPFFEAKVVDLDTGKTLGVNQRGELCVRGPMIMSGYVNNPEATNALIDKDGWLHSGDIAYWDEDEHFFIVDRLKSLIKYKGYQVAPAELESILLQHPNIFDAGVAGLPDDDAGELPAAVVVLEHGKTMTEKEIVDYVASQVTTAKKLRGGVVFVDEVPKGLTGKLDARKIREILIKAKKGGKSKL

In the case of `Nc1ccc(Nc2ccccc2)cc1`, the Potency in [1] was 54.5 µM (active) and 27.3 µM (active); in experiment [2], 79.7 µM (active); in [7] it was 89.8 µM (active) and 50.5 µM (active); in [9], 48.5 µM (active). In addition, the Potency result in experiment [3], in experiment [4], in experiment [5], in experiment [6], in experiment [8] and in experiment [10] was “inactive” each time.

On to `O=C(Nc1ccc(Cl)cc1)Nc1ccc(Cl)c(Cl)c1`, for which the Potency is 12.1 µM (active) and 6.86 µM (active) and 18.8 µM (active) in experiment [1]; 5.62 µM (active) and 10 µM (active) and 9.77 µM (active) in experiment [2]; 15.4 µM (active) in experiment [3]; 3.44 µM (active) and 4.22 µM (active) in experiment [11]; 12.1 µM (active) and inactive in experiment [12]; 22.5 µM (active) and 28.4 µM (active) and 22 µM (active) in experiment [7]. Moreover, the Potency is 5.42 µM (active) and 11.9 µM (active) in [16]; 4.34 µM (active) and 4.36 µM (active) and 3.38 µM (active) in experiment [9]. Further, the Potency entry in experiment [4], in [13], in [14], in [6], in experiment [8] and in [10] was “inactive” each time. Besides, in experiment [15], the outcome was inactive. Further, the activity change, positive = activation in experiment [17] (at 42.5 µM (top of the series)) is -29.5% (inactive); in experiment [17] (at 92.4 µM (top of the series)), -26.7% (inactive) and -3.58% (inactive).

Regarding `Nc1ccc(Cl)cc1Cl`, the Potency result in [1], in experiment [2], in experiment [3], in experiment [5], in experiment [12] and in [13] was “inactive” each time. In addition, the Potency entry in experiment [14], in experiment [6], in [7], in [16], in [8] and in experiment [9] was “inactive” in each case. Moreover, the Potency result in [10] is “inactive”. Besides, the compound was called inactive in experiment [15]. In experiment [17] (at 92.4 µM (top of the series)), the activity change, positive = activation is 1.8% (inactive).

For the compound `NC=O`, the Potency entry in experiment [1], in experiment [2], in [3], in experiment [5], in experiment [12] and in experiment [13] was “inactive” in each case. The Potency result in experiment [7], in [16], in [8], in experiment [9] and in experiment [10] was “inactive” throughout. For the same compound, the compound was called inactive in experiment [15]. The activity change, positive = activation in experiment [17] (at 92.4 µM (top of the series)) was 6.78% (inactive) and -1.46% (inactive).

As to `CCCCCCCCCCCO`, the Potency result in experiment [1], in [3], in [4], in experiment [11], in [5] and in [12] was “inactive” throughout. Moreover, the Potency entry in experiment [13], in [14], in experiment [6], in experiment [16], in experiment [8] and in experiment [9] was “inactive” in each case. In addition, the Potency entry in experiment [10] is “inactive”. For the same compound, in [15], the call was inactive. Besides, the activity change, positive = activation in experiment [17] (at 92.4 µM (top of the series)) was -4.02% (inactive) and 0.762% (inactive).

For `O=C1c2cccc(O)c2C(=O)c2c(O)cccc21`, the Potency entry in [2], in [18], in experiment [3], in experiment [4], in experiment [11] and in [5] was “inactive” throughout. Besides, the Potency result in experiment [13], in experiment [14], in experiment [6], in [19], in experiment [8] and in experiment [10] was “inactive” throughout. Also, the Potency in [12] is 39 µM (active) and inactive. The call in [15] was inactive. Moreover, the activity change, positive = activation in experiment [17] (at 42.5 µM (top of the series)) is -19.1% (inactive); in experiment [17] (at 92.4 µM (top of the series)), -20.9% (inactive).

`CN1C(C(=O)Nc2ccccn2)=C(O)c2ccccc2S1(=O)=O`: the Potency entry in experiment [1], in experiment [3], in experiment [4], in experiment [11], in experiment [5] and in experiment [14] was “inactive” throughout. The Potency entry in experiment [8], in experiment [9] and in experiment [10] was “inactive” each time. Also, in experiment [15], the compound was called inactive.

Regarding `CC(=O)O[C@]1(C(C)=O)CC[C@H]2[C@@H]3C=C(Cl)C4=CC(=O)[C@@H]5C[C@@H]5[C@]4(C)[C@H]3CC[C@@]21C`, the Potency entry in experiment [2], in experiment [18], in [3], in [5], in experiment [14] and in experiment [6] was “inactive” each time. Moreover, the Potency result in experiment [10] is “inactive”. Also, the compound was called inactive in experiment [15]. In addition, the Potency in [9] was 24.5 µM (active) and inactive.

As for `COc1cc([C@@H]2c3cc4c(cc3[C@H](O)[C@H]3COC(=O)[C@H]23)OCO4)cc(OC)c1OC`, the Potency entry in experiment [2], in experiment [18], in experiment [11], in experiment [5], in experiment [14] and in experiment [6] was “inactive” throughout. The Potency result in experiment [8] and in experiment [10] was “inactive” in each case. In addition, the Potency in [4] was 48.5 nM (active) and 59.6 nM (active); in experiment [9] it was 0.0489 µM (active). Besides, the result in [15] was inactive.
